Measurements taken from ChEMBL document CHEMBL4296182, “CO-ADD screening of NIH NCI Diversity Set V”.
For part of these data: Entries with a potency or affinity are not part of this list.

Assays:
Staphylococcus aureus = assay: Antibacterial activity against Staphylococcus aureus MRSA ATCC 43300 (CO-ADD:GP_020); MIC in CAMBH media using NBS plates, by Resazurin F(560/590); format: functional; conditions: Concentration 20 uM, ASSAY_TEST Inhibition of Bacterial Growth, detection method Resazurin, Fluorescence (ex560/em590), MEDIA CAMHB, plate type 384well, CORNING #3640, time 18 hr
Acinetobacter baumannii = assay: Antibacterial activity against Acinetobacter baumannii ATCC 19606 (CO-ADD:GN_034); MIC in CAMBH media using NBS plates, by Resazurin F(560/590); format: functional; conditions: Concentration 20 uM, ASSAY_TEST Inhibition of Bacterial Growth, detection method Resazurin, Fluorescence (ex560/em590), MEDIA CAMHB, plate type 384well, CORNING #3640, time 18 hr
Escherichia coli = assay: Antibacterial activity against Escherichia coli ATCC 25922 (CO-ADD:GN_001); MIC in CAMBH media using NBS plates, by Resazurin F(560/590); format: functional; conditions: Concentration 20 uM, ASSAY_TEST Inhibition of Bacterial Growth, detection method Resazurin, Fluorescence (ex560/em590), MEDIA CAMHB, plate type 384well, CORNING #3640, time 18 hr
Klebsiella pneumoniae = conditions: Concentration 20 uM; ASSAY_TEST Inhibition of Bacterial Growth; detection method Absorption (OD600); MEDIA CAMHB; plate type 384well; NBS; CORNING #3640; time 18 hr
Candida albicans = conditions: 20 µM
Cryptococcus neoformans = conditions: Concentration 20 uM; ASSAY_TEST Inhibition of Fungal Growth; detection method Resazurin; Absorption (OD600-OD570); plate type 384well; NBS; CORNING #3640

SMILES | Inhibition (Staphylococcus aureus) | Inhibition (Acinetobacter baumannii) | Inhibition (Escherichia coli) | Inhibition (Klebsiella pneumoniae) | Inhibition (Candida albicans) | Inhibition (Cryptococcus neoformans)
C=CCN(CC=C)C(=O)Nc1cc(OC)ccc1OC | -0.3% | -10.17% | 5.84% | 8.16% | 3.21% | -3.48%
N#Cc1n[nH]c2nc[nH]c(=O)c12 | 10.72% | -7.81% | 9.33% | 13.07% | 0.58% | -10.99%
O=S(=O)(c1ccc2c(c1)CCCN2)N1CCC[C@H]2CCCC[C@@H]21 | 4.63% | -20.33% | 3.15% | 6.75% | 8.6% | -4.42%
CCCCSc1cc(C)nc(N)n1 | 19.18% | -7.66% | 11.54% | 4.75% | 1.09% | -5.9%
N#CC1=C2CCCCC2(O)NC1=O (stereo unspecified) | 6.52% | -3.34% | 7.41% | 2.61% | -0.03% | -5.83%
c1ccc(-c2nnc3nc(N4CCCCC4)nc(N4CCCCC4)n23)cc1 | -3.53% | -1.96% | 14.28% | 1.6% | 1.09% | -15.11%
CCC(C)n1c(C)cc(=O)n1C(C)CC (stereo unspecified) | 2.1% | -5.44% | -0.28% | 0.77% | -0.29% | -4.99%
Clc1cc2c(c(CSc3nc4ccccc4n4cccc34)c1)OCOC2 | 18.29% | 11.44% | -3.64% | 3.77% | 0.34% | 2.56%
Cc1nc(N)nc(Nc2ccc(C#N)cc2)c1Br | 13.25% | -2.28% | 22.67% | 5.37% | 0.12% | -9.52%
COc1ccc2[nH]c(-c3ccccc3)cc2c1 | 9.9% | 3.58% | 0.95% | 16.65% | 6.65% | -9.39%
C/C(=N\O)[C@H]1CC[C@H]2[C@@H]3CC[C@@H]4C/C(=N/O)CC[C@]4(C)[C@H]3[C@@](C)(O)C[C@]12C | 13.92% | 2.13% | 6.69% | 4.28% | 2.6% | -11.49%
CCn1c2ccccc2nc2cc3c(cc21)c(Cl)c(=O)c1ccccc13 | 25.73% | 12.51% | 3.84% | 12.19% | -1.37% | -5.64%
COC(=NC(C)C)NC(C)C | 0.33% | -8.49% | 15.21% | 8% | 1.22% | -13.2%
COc1cc(C(=O)OC(C)CN2CCOCC2)cc(OC)c1OC (stereo unspecified) | 13.82% | 10.27% | 6.24% | 16.73% | -2.91% | -0.56%
Cc1ccc(C#CC(C)(O)C(C)(C)C)cn1 (stereo unspecified) | 4.47% | 10.01% | 1.4% | 18.58% | 7.24% | -1.46%
Brc1csc2ncccc12 | 8.68% | 14.4% | -1.37% | 10.17% | 7.21% | -5.07%
CCCCC(=O)N(CCC)CCC | 2.53% | -12.7% | 10.06% | 7.98% | -2.94% | -14.22%
Nc1nc2cc([N+](=O)[O-])ccc2[nH]1 | 15.13% | -11.46% | 3.91% | 4.78% | 0.21% | -13.6%
N=C(N)n1c(N)nc2ccccc2c1=O | -3.84% | 11.96% | 12.39% | 5.57% | 0.23% | -13.19%
CCNC(=O)Oc1cccnc1O | 2.22% | -10.2% | 11.39% | 5.97% | 1.04% | -16.02%
Cc1nc2ccc(N)nc2nc1C | 15.94% | -14.31% | 16.52% | 12.13% | -1.28% | -2.36%
Cc1ccc(C)c(-n2c(-c3ccc(Br)cc3)cs/c2=N\C(=O)c2ccccc2F)c1 | 15.56% | -6.11% | 6.4% | 8.65% | 4.24% | -4.37%
OCC1(CO)CC2(C1)CC(CO)(CO)C2 | 5.83% | -10.2% | 9.77% | 7.41% | -2% | 1.54%

SMILES | Inhibition (Staphylococcus aureus) | Inhibition (Acinetobacter baumannii) | Inhibition (Escherichia coli) | Inhibition (Klebsiella pneumoniae) | Inhibition (Candida albicans) | Inhibition (Cryptococcus neoformans)
CCc1ccc(CCN2C(=O)c3ccccc3C2=O)nc1 | 9.03% | 4.62% | -1.52% | 17.62% | 2.59% | -6.09%
CCn1c2ccccc2c2c3ncc4cccn4c3ccc21 | -13.6% | -8.64% | 1.37% | 9.08% | 32.4% | -7.68%
O=C(Nc1cccc2c1N(C(=O)c1ccco1)CCC2)c1ccco1 | 23.38% | 8.42% | 4.6% | 13.8% | -1.4% | -2.48%
Cn1c(SCc2ccccn2)nc2c1c(=O)[nH]c(=O)n2C | 7.99% | -7.81% | 13.96% | 9.58% | 0.41% | -8.81%
C(=N\N=c1/nnn(Cc2ccccc2)[nH]1)/c1ccccc1 | 11.96% | -3.55% | 3.73% | 9.14% | 6.47% | -8.48%
CCOC(=O)CC1(C)NC(C(=O)O)C(C)(C)S1 (stereo unspecified) | -14.37% | 0.02% | -11.39% | 5.07% | 3.25% | 0.86%
Cc1cc(NC(=O)c2ccccc2)nc(C)n1 | 8.84% | -8.03% | 12.79% | 3.38% | 0.88% | -15.88%
Clc1nnc(NC2CCCCC2)c(Cl)c1Cl | -0.25% | -5.61% | 15.05% | 1.58% | 27.2% | -9.26%
O=C(c1ccccc1)c1ccc(Sc2ccc([N+](=O)[O-])cc2)cc1 | 11.06% | -8.42% | 1.44% | 19.14% | 2.18% | -2.51%
C=C1CC2(OC1=O)c1ccccc1CCc1ccccc12 | -2.53% | -14.2% | 2.27% | 9.76% | 10.3% | -9.88%
COc1c(/C=N/NC(N)=O)c(OC)c(OC)c2c1CCO2 | 5.41% | 0.63% | -9.64% | 15.41% | 4.39% | 14.65%
Clc1ccccc1-c1nc2ccccc2[nH]1 | 11.4% | -8.21% | 9.05% | 12.13% | 4.17% | -6.44%
COc1cc2c(cc1OC)C(/C=C/c1ccco1)=NCC2.O=S(=O)(O)O | 23.97% | 13.38% | 7.22% | 11.02% | -0.93% | -6.67%
CN(C)Cc1c[nH]c2nccnc12 | 11.84% | -4.46% | 11.46% | 8.34% | 0.19% | 2.55%
Cc1ccc2c(c1)sc1nncn12 | 15.32% | -15.79% | 12.68% | 5.69% | -0.75% | -11.46%
Nc1o[nH]c(=O)c1C1CCCCC1 | 7.44% | -3.3% | 16.54% | 10.69% | 1.7% | -0.63%
Cl.Nc1ncnc2c(C3OC(CO)C(O)C3O)c[nH]c12 (stereo unspecified) | 3.2% | 11.32% | -11.86% | 9.96% | 2.09% | -0.14%
Nc1ncnc2c1ncn2C1OC(CO)C(O)C1N (stereo unspecified) | -5.5% | -14.65% | 5.58% | 3.14% | -0.11% | -5.11%
NC(=O)c1ccccc1NC(=O)COc1ccc(Cl)cc1 | 16.24% | 7.59% | 9.93% | 7.02% | 1.18% | -8.55%
CC1=CC2C(C(O)CC3(C)C2CC(C)C32OCOC23COCO3)C2(C)C/C(=C/O)C(=O)C=C12 (stereo unspecified) | 18.36% | -11.09% | 9.35% | 4.64% | 15.1% | -16.69%
COc1c(C=O)c2c(c(OC)c1OC)-c1ccc(OC)c(=O)cc1[C@@H](NC(C)=O)CC2 | -5.44% | -11.93% | 15.89% | 9.96% | 0.57% | -7.77%
OC(COc1ccccc1)CN1CCN(c2ccccc2)CC1 (stereo unspecified) | 6.47% | -11.62% | 3.6% | 14.06% | 0.81% | -11.95%
Brc1ccc(-c2csc(Nc3nc(-c4ccc(Br)cc4)cs3)n2)cc1 | 27.27% | -8.44% | 9.62% | 1.43% | 3.84% | 3.42%
